Compound activity deposited in PubChem BioAssay by National Center for Advancing Translational Sciences (NCATS).
Marburg entry inh = inhibitors of Marburg virus binding or cell entry. Marburg virus pseudotyped entry inhibition, cell reporter. Potency, µM (series often up to 37.8 µM), actives largely listed as inhibitors. actives 1.8% (n = 300,000); calls by dose curve; tested in HEK293 cells
Shiga inhibitor = inhibitors of Shiga toxin in Vero cells. Vero cells, Shiga toxin protein synthesis inhibition reporter. inhibition, % at 38.7 µM. actives 9.2% (n = 290,000). AID 2315; in the data active means inhibition mostly above about 28%, no sharp cut-off; inactive means mostly below about 43%
Lassa entry inh = inhibitors of Lassa virus binding or cell entry | Lassa virus pseudotype entry inhibition, cell reporter | AID 540256 | Potency, µM (titrated, usually from 37.9 µM), actives largely listed as inhibitors | actives 1.2% (n = 300,000); calls by dose curve; tested in HEK293 cells; further: nearly all actives have a fitted effect of over 50% in size
CHX counter = counter-screen hit for Shiga toxin inhibitors, cycloheximide; cell reporter, cycloheximide protein synthesis inhibition counterscreen; max response, %; actives 12% (n = 300,000); AID 2314; in the data active means max response mostly above about 13%, no sharp cut-off; inactive means mostly below about 14%; further: read at 38.3 µM for the half of the compounds with a filed dose
AMA1 RON2 block = AMA1-RON2 (P. falciparum) interaction inhibition. AlphaScreen AMA1-biotinylated RON2 peptide binding. Potency, µM (doses to about 58.2 µM), hits mostly inhibitors. actives 0.2% (n = 360,000). AID 720542; active means well fitted inhibition curve with a large enough effect; inconclusive means small, poorly fitted or top-dose-only effect; inactive means no such curve, though single readings can be large or run the other way; further: nearly all actives have a fitted effect of over 45% in size
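AMA1 (3D7) with his tag at 25 nM final met compounds first, then biotinylated RON2 peptide at 25 nM; detection used donor plus acceptor beads, 10 µg/mL apiece, read by AlphaScreen after 30 min at room temperature.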
Large screens that a line does not name were inactive. This is one part of a sample in which hits are shown more often than they occur.

Cc1ccc(S(=O)(=O)Nc2cccc(-c3ccc(N4CCCCC4)nn3)c2)s1	none (no result: Marburg entry inh, Shiga inhibitor, CHX counter, AMA1 RON2 block)
Clc1ccc(/C=N/Nc2nnc(-c3ncc[nH]3)c3ccccc23)cc1	Shiga inhibitor 112, CHX counter 34
CCSc1cc(N2CCCC2)nc(-c2ccc(Cl)cc2)n1	none (no result: Marburg entry inh, Shiga inhibitor, Lassa entry inh, CHX counter)
COc1ccc(Cl)cc1C(=O)NNC(=O)c1[nH]c(C)c(C(C)=O)c1C	none (no result: Shiga inhibitor, CHX counter)
O=C1CCC(C(=O)Nc2cccc(S(=O)(=O)Nc3ccccc3F)c2)=NN1	Marburg entry inh inconclusive (no result: Shiga inhibitor, CHX counter)
NC(N)=Nc1nc(CCN2C(=O)c3ccccc3C2=O)cs1	none
CC(C)CCn1c(O)c(N=Nc2ccccn2)c2ccccc21	Lassa entry inh inconclusive
O=C1NC(=O)C(=Cc2ccc(Oc3ccc([N+](=O)[O-])cc3)cc2)C(=O)N1	none
O=C(O)c1sc2cccc(Cl)c2c1Cl	CHX counter 16
COc1ccc(C(=O)/C=C/C(=O)N(CC(=O)NCCC(C)C)Cc2cccs2)c(O)c1	Marburg entry inh 21µM, Lassa entry inh inconclusive
COc1cc(OC)c(OC)cc1/C=N/NC(=O)c1cnccn1	none
COc1ccc(S(=O)(=O)NC2CC(=O)N(c3ccccc3)C2)cc1C (stereo unspecified)	none (no result: Shiga inhibitor, CHX counter)
CC(=O)c1c(C)[nH]c(C(=O)Nc2cccc(S(=O)(=O)N3CCOCC3)c2)c1C	none
C[C@H](CO)N1C[C@H](C)[C@@H](CN(C)C(=O)Nc2ccc(C(F)(F)F)cc2)Oc2ccc(NC(=O)CCC(F)(F)F)cc2C1=O	none (no result: Marburg entry inh, Shiga inhibitor, Lassa entry inh, CHX counter)
Cc1ccc(NC(=O)C2COc3ccccc3O2)cc1C (stereo unspecified)	CHX counter 26 (no result: Shiga inhibitor)
COc1ccc(-c2nc(-c3cccnc3)no2)cc1OC	Marburg entry inh inconclusive, Shiga inhibitor 47, CHX counter 39
CCc1nc2ccccc2c(=O)n1/N=C/c1ccc(OC)cc1	none (no result: Shiga inhibitor, CHX counter)
O=C(c1ccccc1)N1N=C(C(F)(F)F)CC1(O)c1ccc(F)cc1 (stereo unspecified)	Shiga inhibitor 59, CHX counter 25
CCN(CC)CCN1C(=O)C(=O)/C(=C(/O)c2ccc(OC)cc2)C1c1cccs1 (stereo unspecified)	Shiga inhibitor 67, CHX counter 58 (no result: Marburg entry inh, Lassa entry inh, AMA1 RON2 block)
C[C@]1(C(=O)O)[C@@H]2CC[C@@H](O2)[C@@]1(C)C(=O)O	Marburg entry inh 4.11µM (no result: Shiga inhibitor, Lassa entry inh, CHX counter, AMA1 RON2 block)
COc1ccc(N2C(=O)c3ccccc3NC23CCCC3)cc1	Marburg entry inh inconclusive, Shiga inhibitor 44, Lassa entry inh inconclusive, CHX counter 31
CC(=O)Nc1ccc(NC(=O)C2CCCCC2C(=O)O)cc1 (stereo unspecified)	none
COC(=O)N1C2CC(=O)O[C@H]3c4cc5c(cc4[C@]1(C)[C@@]3(Br)c1ccccc12)OCO5	none (no result: Shiga inhibitor, Lassa entry inh, CHX counter, AMA1 RON2 block)
CCOc1ccc(NCc2cc3cc(OC)ccc3[nH]c2=O)cc1	none (no result: Marburg entry inh, Lassa entry inh)
Cc1cccc(CNC(=O)c2ccc3nc(-c4ccccc4)c(-c4ccccc4)nc3c2)c1	none (no result: Shiga inhibitor, Lassa entry inh, CHX counter, AMA1 RON2 block)
CCCCN(C)c1c(C)nc2ccc(C(=O)NCCOc3ccc(OC)cc3)cn12	none (no result: Marburg entry inh, Shiga inhibitor, Lassa entry inh, CHX counter)
O=c1c2c3c(sc2n(CCN2CCCCC2)c(=O)n1Cc1ccco1)CCCCC3	Marburg entry inh 16µM
Cc1ccccc1OCC(=O)Nc1ccc(N2CCN(C)CC2)c(Cl)c1	Marburg entry inh inconclusive, Shiga inhibitor 85, CHX counter 29
O=C(NC(C(=O)c1ccccc1)N1CCOCC1)c1cccs1 (stereo unspecified)	Shiga inhibitor 33, Lassa entry inh inconclusive, CHX counter 22
Cc1cc(C)cc(NC(=O)C2COc3ccccc3O2)c1 (stereo unspecified)	none (no result: Marburg entry inh, Shiga inhibitor, Lassa entry inh, CHX counter)
O=C(Nc1ccc(NC(=O)C2CC2)cn1)c1ccccc1	Marburg entry inh inconclusive, Shiga inhibitor 43, Lassa entry inh 5.6µM, CHX counter 26
CN1CCN(c2ccc(C(=O)c3ccc(F)cc3)cc2)CC1	Marburg entry inh inconclusive, Shiga inhibitor 111
CCOP(=O)(OCC)OCC	none (no result: Marburg entry inh, Shiga inhibitor, Lassa entry inh, CHX counter)
O=c1c(-c2nc3ccccc3s2)cccn1Cc1ccccc1	Marburg entry inh inconclusive, Shiga inhibitor 102, Lassa entry inh inconclusive, CHX counter 51
COc1cccc(N/C=C/C(=O)c2ccc(OC)c(OC)c2)c1	Shiga inhibitor 46, CHX counter 27 (no result: Marburg entry inh, Lassa entry inh)
O=c1oc2ccccc2nc1/C=C(\O)c1ccc(Br)cc1	Shiga inhibitor 39, CHX counter 27 (no result: Marburg entry inh, Lassa entry inh)
COc1ccccc1-c1ccc(SCc2ccc([N+](=O)[O-])cc2)nn1	Marburg entry inh 10µM, Lassa entry inh inconclusive
Nc1ccc2c(c1)C(=O)N(c1cccc3ccccc13)C2=O	none (no result: Shiga inhibitor)
C=CCN(CC=C)C(=S)Nc1ccc2nsnc2c1	Shiga inhibitor 59.6, CHX counter 26.0 (no result: Marburg entry inh, Lassa entry inh)
Cc1ccccc1OCC(=O)Nc1cccc(C(=O)O)c1	Marburg entry inh inconclusive, Lassa entry inh 0.89µM, CHX counter 26
Cc1cc2nc(-c3ccc(NC(=O)C(C)C)cc3)oc2cc1C	Marburg entry inh inconclusive, Shiga inhibitor 79.9, CHX counter 54.4
C[C@H](NC(=O)OCc1ccccc1)C(=O)NNC(=O)[C@H](C)NC(=O)OCc1ccccc1	none (no result: Marburg entry inh, Lassa entry inh)
CCSc1nnc(NC(=O)c2csc(C)c2)s1	Shiga inhibitor 48.8, CHX counter 16.9
Cc1ccc(C)c(NC(=S)NC(NC(=O)/C=C/c2ccccc2)C(Cl)(Cl)Cl)c1 (stereo unspecified)	Marburg entry inh inconclusive, Lassa entry inh 7.3µM
COc1ccc(NC(=O)/C=C/c2cccc(C(F)(F)F)c2)cn1	Marburg entry inh inconclusive, Lassa entry inh inconclusive
Cc1ccc(SCC(=O)N2CC(C)OC(C)C2)cc1 (stereo unspecified)	none
COc1ccc(OC)c(C(C)NC=O)c1 (stereo unspecified)	none
COc1ccc(CNCC(O)(c2ccccc2)c2ccc(F)cc2)cc1OC (stereo unspecified)	Marburg entry inh 2.8µM, Lassa entry inh inconclusive
CC(=O)c1ccc(NC(=O)c2ccc([N+](=O)[O-])o2)cc1	Shiga inhibitor 98, CHX counter 34 (no result: Marburg entry inh, Lassa entry inh)
CCc1ccccc1NC(=O)c1sc(-n2nc(C)c(Cc3ccccc3)c2C)nc1C	Marburg entry inh inconclusive (no result: Shiga inhibitor, CHX counter, AMA1 RON2 block)
CCC1C/C(=C/c2ccco2)C(=O)/C(=C/c2ccco2)C1 (stereo unspecified)	none (no result: AMA1 RON2 block)
COc1cccc(NC(=O)c2ccc(-c3ccccc3[N+](=O)[O-])o2)c1	Marburg entry inh inconclusive, Lassa entry inh inconclusive
COC(=O)c1ccc(NC(=O)c2nc(S(=O)(=O)Cc3cccc(C)c3)ncc2Cl)cc1	Marburg entry inh inconclusive, Lassa entry inh inconclusive
CCOC(=O)c1ccc(S(=O)(=O)N2CCC(C(=O)NCC3COc4ccccc4O3)CC2)cc1 (stereo unspecified)	none (no result: Marburg entry inh, Shiga inhibitor, Lassa entry inh, CHX counter)
Cc1ccc(NC(=O)c2nc(S(=O)(=O)Cc3ccccc3C)ncc2Cl)cc1C	Marburg entry inh inconclusive, Shiga inhibitor 39, Lassa entry inh inconclusive, CHX counter 37
C(=N\Nc1nc(-c2cccnc2)nc2ccccc12)/c1ccccc1	Shiga inhibitor 50, CHX counter 23
COc1ccc2c(c1OC)C(=O)N(c1ccc(F)cc1)C2	Marburg entry inh inconclusive, Shiga inhibitor 65, CHX counter 36
CNc1ccc(-c2nc(-c3ccccn3)no2)cc1[N+](=O)[O-]	none (no result: Shiga inhibitor, CHX counter, AMA1 RON2 block)
Cc1ccc(C)c(S(=O)(=O)NCCC(=O)N2CCCC(C(N)=O)C2)c1 (stereo unspecified)	none (no result: Marburg entry inh, Shiga inhibitor, Lassa entry inh, CHX counter)
Cc1ccc(NC(=S)NCC2CCCO2)cc1 (stereo unspecified)	Marburg entry inh inconclusive, Lassa entry inh inconclusive
CC(C)Cc1csc(NC(=O)c2ccc(F)cc2)c1C(=O)O	Marburg entry inh inconclusive, Shiga inhibitor 56, Lassa entry inh inconclusive, CHX counter 40
O=C(Cn1nnc2ccccc21)NCc1ccccc1	Marburg entry inh inconclusive, Shiga inhibitor 64, Lassa entry inh inconclusive, CHX counter 60
Nc1cc(=O)[nH]c(SCC(=O)N2N=C(c3ccc4ccccc4c3)CC2c2ccccc2)n1 (stereo unspecified)	Marburg entry inh inconclusive, Lassa entry inh inconclusive
CN(C)S(=O)(=O)c1ccc(NC(=O)C2COc3ccccc3O2)cc1 (stereo unspecified)	CHX counter 11 (no result: Marburg entry inh, Lassa entry inh)
CC(=O)c1c(C)[nH]c(C(=O)OCC(=O)c2ccc(Br)cc2)c1C	none (no result: Marburg entry inh, Shiga inhibitor, Lassa entry inh, CHX counter)
Clc1ccccc1Cc1noc(CN2CCN(c3cnccn3)CC2)n1	Marburg entry inh inconclusive, CHX counter 13
O=C(CCC(=O)N1CCN(S(=O)(=O)c2ccc([N+](=O)[O-])cc2)CC1)N1CCOCC1	none (no result: Shiga inhibitor, CHX counter)
